The campaign covered roughly 48,000 compounds. About 13,000 (27%) showed an effect of 50% or more. The list shows a part of the results.
Tested on: Wolbachia pipientis
Assay: Anti-Wolbachia Cell-Based Screen
Assay type: functional
Set-up: scale not given: in the data most compounds retested in dose-response had high values
Conditions: 5 µM

Compound	Percent Effect
CC(C(=O)N(C)Cc1noc(C2CCC2)n1)N1CCc2ccccc2C1 (stereo unspecified)	96.98%
CC(C)N(Cc1ccccc1)Cc1nnsc1Cl	2.332%
O=C(NCc1ccco1)c1cc(N2CC[C@@H](O)C2)ccn1	15.64%
COC1CCN(C(=O)COC(C)=O)CC(=O)N(C)c2ccccc21 (stereo unspecified)	102.8%
Cc1ccccc1C(C)NC(=O)Cc1c(C)nc2cc(=O)[nH]n2c1C (stereo unspecified)	-0.7333%
C1CC(N2Cc3nnn(CC4CC4)c3C(COCC3CC3)C2)C1.O=C(O)C(F)(F)F (stereo unspecified)	96.7%
COCC1CN(C(=O)Nc2cc(Br)ccc2F)CCO1 (stereo unspecified)	-0.1525%
Cn1cc(C(=O)N2CCCC2c2ccc3c(c2)OCCO3)ccc1=O (stereo unspecified)	14.96%
Cc1nc2c(c(NCc3ccc(-c4ccccn4)s3)n1)CCNCC2	3.518%
CCNc1cc2c(nn1)CCN(C(=O)Cc1ccc3c(c1)CCO3)C2	-18.57%
CCn1cnc(NC(=O)N2CCCC(c3ccccc3)CC2)n1 (stereo unspecified)	1.274%
CCOCC(=O)Nc1ccc(-n2ccc(C(N)=O)n2)cc1	5.23%
Cc1ccc(CN2CC[C@@H]3CN(S(C)(=O)=O)CCO[C@@H]3C2)o1	-7.086%
CC(=O)NC(C)(C)C(=O)Nc1ncc(Cc2ccc(C)c(F)c2)s1	7.127%
Cc1nc(CNC2CCc3ncnn3C2)oc1C (stereo unspecified)	-6.098%
O=C(Cn1cc(C(=O)O)ccc1=O)NCc1ccc(F)cc1Cl	11.66%
CC1CN(C(=O)NCc2cnn(-c3ccc(F)cc3F)c2)CCO1 (stereo unspecified)	-3.691%
CN1CCOC(CNCc2coc(-c3ccccc3Cl)n2)C1 (stereo unspecified)	105.3%
FC(F)Oc1ccccc1CN1CCCC(c2nccn2CC2CC2)C1 (stereo unspecified)	-15.63%
CN(c1ccc(CNC(=O)c2ccc(O)nc2)cc1)C1CCCCC1	6.661%
CC(C)CN1CCC2(CCN(CC3CC3)CC2)C1=O.O=C(O)C(F)(F)F	3.548%
CC1=NOC(C(=O)N(C)CCCn2nc(C)cc2C)C1 (stereo unspecified)	25.07%

Compound	Percent Effect
COc1ccccc1OCC(=O)NCC(O)(c1ccccc1)C1CC1 (stereo unspecified)	-11.16%
CCn1nc(C(C)C)cc1C(=O)N1CCOc2ccc(OC)cc21	10.42%
CCn1ccc(NC(=O)CN2C(=O)C(C)(C)c3ccccc32)n1	112.9%
CCn1cc(CNc2ccc3nccnc3c2)cn1	0.1341%
NC(=O)CCCNC(=O)CCc1cc(Br)cs1	8.374%
Cc1ccccc1C(C(=O)NCCN1CCC(CO)CC1)N(C)C (stereo unspecified)	-0.033%
CS(=O)(=O)CCOCCNc1ccc2ccc(F)cc2n1	5.905%
Cn1cc(CN2CCC3(CCCN3S(C)(=O)=O)CC2)cn1	6.984%
CC(C1CC1)N(CC(=O)NCC(F)(F)F)C1CC1 (stereo unspecified)	-3.588%
CCCn1ncc(CN2C[C@@H]3CCCN3C[C@@H]2CCSC)c1C	-13.92%
CS(=O)(=O)c1ccc(CN2CCCC3(C2)C(=O)Nc2ccccc23)cc1 (stereo unspecified)	12.45%
Cc1nn(C)c(C)c1NC(=O)CNc1cccc(CC(F)(F)F)c1	-3.048%
CCOC(C)C(=O)Nc1ccc(Sc2nncn2C)c(Cl)c1 (stereo unspecified)	-6.719%
O=C(O)c1csc(S(=O)(=O)N2CCCc3cccc(OC(F)F)c32)c1	-29.54%
NC(=O)C1CCN(C(=O)CCSCc2ccc(Cl)c(Cl)c2)CC1	148.4%
CCOC(=O)C1CCN(c2nccc(-n3nc(C)cc3C)n2)CC1	112.2%
CCc1cnc(N2C[C@H]3C[C@H](C(=O)NC4CCC4)[C@@H](C2)O3)nc1	-0.2357%
CC(=O)N1CCC(Cc2nccnc2-c2ccnn2C)CC1	105.5%
FC(F)(F)Sc1ccccc1NCc1nc(C2CC2)no1	0.6009%
CC(C)c1nccn1-c1nccnc1C1CCCN1Cc1cccnc1 (stereo unspecified)	125.6%
O=C(CNCCn1cccn1)NCC1(c2ccccc2)CC1	-4.744%
Cc1cnc(C(=O)N2CCc3c(nc(-c4ccncc4)[nH]c3=O)C2)cn1	-3.986%

Compound	Percent Effect
CC(C)NC(=O)NCC(Cc1ccc(F)cc1)C(N)=O (stereo unspecified)	96.65%
O=C(O)C(F)(F)F.O=C(O)C(F)(F)F.O=C(c1c[nH]cn1)N1CCCn2c(CN3CCCCC3)nnc2C1	0.5876%
CN(CCSc1ccccc1)C(=O)C(c1cccnc1)N1CCOCC1 (stereo unspecified)	0.338%
CNC(=O)c1cccc(CCNS(C)(=O)=O)c1	-1.562%
CCOC(=O)N1CCC(Oc2ccc(C(F)(F)F)cn2)CC1	91.75%
Cc1cccc(CO[C@@H]2CC[C@H]3[C@H]2OCCN3Cc2cc(C)on2)n1.O=C(O)C(F)(F)F.O=C(O)C(F)(F)F	-3.201%
CC[C@@H]1N(Cc2nccs2)CCC[C@]12CCC(=O)N2CCOC.O=C(O)C(F)(F)F	100.4%
Fc1ccc(CNCc2cc(Br)c3c(c2)OCO3)cc1	-17.14%
CN(Cc1ncc[nH]1)S(=O)(=O)c1cccc(C(=O)N2CCOCC2)c1	-7.295%
Cc1cc(CNC(=O)c2cn(CCC3CCCCN3)nn2)on1 (stereo unspecified)	-16.72%
CN(C)[C@H]1C[C@@H](Cc2cc(CO)on2)C1(C)C	2.334%
CC[C@H]1N(Cc2ccco2)CCC[C@]12CCC(=O)N2C	102.2%
CC(Nc1ncnc2c1CCNC2)c1ccc2c(c1)CCCC2 (stereo unspecified)	-81.25%
CN(C)C(=O)COC1COC2(CCN(c3cnccn3)CC2)C1.O=C(O)C(F)(F)F (stereo unspecified)	7.565%
c1ccc2c(N3CCCCC3Cn3cncn3)ncnc2c1 (stereo unspecified)	-5.98%
N#Cc1cccc(Cl)c1NCCCc1nc(=O)[nH][nH]1	-19.22%
CCCc1ccc(OCCNCc2ccco2)c(OC)c1.Cl	-10.12%
Cc1cccnc1N1CCN(C(=O)CCc2ccccn2)CC1	-3.662%
CCN1CCC(CC(=O)N2CCN(c3ccccc3OC)CC2C)CC1 (stereo unspecified)	10.24%
CN(C)CCN1CCC(NC2CSCCc3ccccc32)CC1 (stereo unspecified)	-11.44%
CCC[C@H]1CN(CCS(C)(=O)=O)C[C@@H]1NC(=O)c1ccn(C)n1	-3.531%
CN1CCOC(C(=O)N2CCC3(CCCC3)CC2)C1 (stereo unspecified)	-33.61%

Compound	Percent Effect
Cc1cc(-c2nn(C)c(Cl)c2CN2Cc3ccccc3C(O)C2)no1 (stereo unspecified)	9.326%
CCN(CC)c1ccc(CNC(=O)c2cnccn2)cn1	2.528%
c1cnnc(N2CCCC2CNCc2noc(C3CC3)n2)c1 (stereo unspecified)	124.8%
CC(C)c1nc(CN(C)C2CCN(Cc3nnc(C4CC4)o3)C2)no1 (stereo unspecified)	123.9%
Cc1cccc(C(=O)Nc2ccc(OC3CCN(C)CC3)cc2)c1	-4.145%
CC(=O)c1cc(CN2C[C@@H](N(C)C)[C@H](C(C)C)C2)cs1	13.8%
O=c1oc(-c2ccc(F)cc2)nn1CCc1ccncc1	-21.89%
CCOC(=O)N1CC(=O)N(Cc2ccc(OC)cc2)CC(O)C1 (stereo unspecified)	85.47%
CCOc1ccccc1C(CC(=O)Nc1ccc(C)cn1)NC(C)=O (stereo unspecified)	-11.24%
Cc1cccc(N2CCCC2c2nc(C)ncc2CN(C)C)n1 (stereo unspecified)	143.5%
CN(C)c1cncc(C2CCN(CC3(O)CCCCC3)CC2)n1	90.17%
Cc1occc1C(=O)N1CC[C@H]2C[C@@H](c3nnc(C4CC4)o3)O[C@@H]2C1	109%
Cn1c(CCNc2nccnc2C#N)nc2cc(Cl)ccc21	-1.88%
CCS(=O)(=O)N1CCn2cc(CN(C)Cc3ccco3)nc2C1	-9.31%
Cn1ccc(C(=O)NCc2ccccc2CN2CCCCC2)cc1=O	100.5%
Cc1nn(C)c(N(C)C)c1CNCCC(=O)NC1CCCCC1	122.8%
Cc1ncncc1C(=O)N1CCC(O)(CN(C)Cc2ccc(F)cc2)C1 (stereo unspecified)	90.38%
CN(Cc1nc(CS(C)(=O)=O)no1)c1ccccc1	1.355%
CCOC(=O)N1CCN(CC(=O)Nc2nnc(CC)s2)CC1	-11.16%
Cn1cc(CN2CCc3c(c(COCC#N)nn3C)C2)cn1	-10.53%
CC(C)N1CCN(CCn2cnc3c(F)cccc3c2=O)CC1	-1.52%
CC(=O)NCC(=O)N1CCCC1c1ccc(CN2CCOCC2)cn1 (stereo unspecified)	87.68%

Compound	Percent Effect
Cc1ccccc1-c1noc(CN2CC(n3cccn3)C2)n1	17.98%
CCC1(CO)CCN(C(=O)c2cc(COc3ccccc3F)[nH]n2)CC1	118.9%
CC(C)(CNc1ccccc1S(=O)(=O)C(F)F)N1CCOCC1	14.98%
CCN1CCCC1Cn1ccc2c(OC)c(OC)ccc2c1=O (stereo unspecified)	-2.049%
O=C(NCCn1ccnc1)N1CCN(Cc2ccsc2)CC1	102.5%
Fc1ccc(CC2CCN(Cc3nccs3)CC2)cc1	16.43%
COCc1nc(C2CC2)nn1-c1cccc(F)c1	-12.44%
C/C=C(/C)C(=O)NS(=O)(=O)c1ccc(C(F)(F)F)cc1	-1.888%
CCc1nc(N2CCN(Cc3ncccc3C)CC2)c2cnn(C)c2n1	1.339%
CN(C)CCOCc1nnc2n1CCN(Cc1cccs1)CC2.O=C(O)C(F)(F)F.O=C(O)C(F)(F)F	101.6%
CCn1c(N)nc2cc(C(=O)N3CCN(CC(F)(F)F)CC3)cnc21	-2.793%
O=C(Cc1csc(N2CCNC2=O)n1)NC1(c2ccccc2)CCC1	3.065%
Cc1cnn(C2CCCN(C(=O)c3sccc3-n3cnnn3)C2)c1 (stereo unspecified)	-13.25%
O=C(O)C(F)(F)F.O=C(O)C(F)(F)F.c1cc(CN2CCCC3(COCCN(Cc4c[nH]nn4)C3)C2)cs1 (stereo unspecified)	-3.228%
c1cncc(N2CCOC3(CCCN(c4nncs4)C3)C2)c1 (stereo unspecified)	-20.57%
Cc1nc(CN2C[C@@H](NC(=O)C3CCC3)[C@H]3COC[C@H]32)cs1.O=C(O)C(F)(F)F	-15.38%
Cc1ccc2nc(C3CCN(CC(C)C)CC3)nc(O)c2c1	129.6%
CC(C)NC(=O)N1CCc2c(CNc3ncccn3)cncc2C1.Cl	-8.609%
